Assay results: the supplement of paper PMC9262897, “Low-cost anti-mycobacterial drug discovery using engineered E. coli” (Nature Communications, 2022)
Where a name gives a salt, the structure may show the parent alone. ± gives the standard deviation of the averaged measurements.

Tested on: E. coli TESEC Mtb DapB
Assay: growth (OD600 after 10 h); higher = more growth (less inhibition)
Settings: arabinose induction (level): High; compound 0.1 mM; raw OD600 reference: median of DMSO wells […], cell-free background 0.041
Experimental: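 TESEC E. coli strains in which the native enzyme is deleted and replaced by arabinose-inducible Mtb Asd, DapB, CysH or TrpD, each grown in its selective medium. Strains were screened against the Prestwick library at 0.1 mM and 1% DMSO in 384-well format at low and high arabinose induction. Growth is read as OD600 after 10 h in triplicate.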

| Structure (SMILES) | growth |
| --- | --- |
| COc1cc2nc(N3CCN(C(=O)c4ccco4)CC3)nc(N)c2cc1OC [Prazosin hydrochloride] | 0.247 ± 0.023 |
| NC(=O)NC1NC(=O)NC1=O (stereo not given) [Allantoin] | 0.192 ± 0.0069 |
| CC(=O)[C@H]1CC[C@H]2[C@@H]3C=CC4=CC(=O)CC[C@@]4(C)[C@@H]3CC[C@]12C [Dydrogesterone] | 0.176 ± 0.0054 |
| CN1[C@@H]2CC[C@H]1C[C@@H](OC(=O)c1c[nH]c3ccccc13)C2 [Tropisetron HCl] | 0.219 ± 0.02 |
| Cc1ncc([N+](=O)[O-])n1CC(C)O (stereo not given) [Secnidazole] | 0.2001 ± 0.001 |
| C[C@]1(Cn2ccnn2)[C@H](C(=O)O)N2C(=O)C[C@H]2S1(=O)=O [Tazobactam] | 0.195 ± 0.004 |
| CC(=O)O[C@]1(C(C)=O)CC[C@H]2[C@@H]3C=C(Cl)C4=CC(=O)[C@@H]5C[C@@H]5[C@]4(C)[C@H]3CC[C@@]21C [Cyproterone acetate] | 0.135 ± 0.01 |
| CC1CNc2c(cccc2S(=O)(=O)N[C@@H](CCCNC(=N)N)C(=O)N2CC[C@@H](C)C[C@@H]2C(=O)O)C1 (stereo not given in full) [Argatroban] | 0.181 ± 0.0099 |
| CC(=O)OCC(=O)[C@@]1(O)[C@H](C)C[C@H]2[C@@H]3CCC4=CC(=O)C=C[C@]4(C)[C@@]3(F)[C@@H](O)C[C@@]21C [Dexamethasone acetate] | 0.171 ± 0.017 |
| C=CCOC(Cn1ccnc1)c1ccc(Cl)cc1Cl (stereo not given) [Enilconazole] | 0.0767 ± 0.0029 |
| Cc1noc(NS(=O)(=O)c2ccc(N)cc2)c1C [Sulfisoxazole] | 0.19 ± 0.0067 |
| O=C1CN(/N=C/c2ccc(-c3ccc([N+](=O)[O-])cc3)o2)C(=O)N1 [Dantrolene sodium salt] | 0.192 ± 0.016 |
| COCCc1ccc(OCC(O)CNC(C)C)cc1 (racemic) [Metoprolol-(+,-) (+)-tartrate salt] | 0.214 ± 0.031 |
| CO[C@H]1/C=C/O[C@@]2(C)Oc3c(C)c(O)c4c(O)c(c(/C=N/N5CCN(C6CCCC6)CC5)c(O)c4c3C2=O)NC(=O)/C(C)=C\C=C\[C@H](C)[C@H](O)[C@@H](C)[C@@H](O)[C@@H](C)[C@H](OC(C)=O)[C@@H]1C [Rifapentine] | 0.102 ± 0.087 |
| CNCCC(Oc1ccccc1OC)c1ccccc1 (stereo not given) [Nisoxetine hydrochloride] | 0.149 ± 0.031 |
| CC(CN1c2ccccc2Sc2ccccc21)N(C)C (stereo not given) [Promethazine hydrochloride] | 0.221 ± 0.016 |
| Fc1ccc(C(c2ccc(F)cc2)N2CCN(C/C=C/c3ccccc3)CC2)cc1 [Flunarizine dihydrochloride] | 0.0896 ± 0.0018 |
| CC(=O)O[C@@]12CO[C@@H]1C[C@H](O)[C@@]1(C)C(=O)[C@H](O)C3=C(C)[C@@H](OC(=O)[C@H](O)[C@@H](NC(=O)OC(C)(C)C)c4ccccc4)C[C@@](O)([C@@H](OC(=O)c4ccccc4)[C@H]21)C3(C)C [Docetaxel] | 0.204 ± 0.016 |
| CC(C)n1c(/C=C/C(O)CC(O)CC(=O)O)c(-c2ccc(F)cc2)c2ccccc21 (stereo not given) [Fluvastatin sodium salt] | 0.17 ± 0.0096 |
| CCCNC(C)(C)COC(=O)c1ccccc1 [Meprylcaine hydrochloride] | 0.182 ± 0.022 |

Same assay, conditions: arabinose induction (level): Low; compound 0.1 mM; raw OD600 reference: median of DMSO wells 0.227, cell-free background 0.041

| Structure (SMILES) | growth |
| --- | --- |
| COc1cc2nc(N3CCN(C(=O)c4ccco4)CC3)nc(N)c2cc1OC [Prazosin hydrochloride] | 0.285 ± 0.029 |
| NC(=O)NC1NC(=O)NC1=O (stereo not given) [Allantoin] | 0.276 ± 0.1 |
| CC(=O)[C@H]1CC[C@H]2[C@@H]3C=CC4=CC(=O)CC[C@@]4(C)[C@@H]3CC[C@]12C [Dydrogesterone] | 0.189 ± 0.0083 |
| CN1[C@@H]2CC[C@H]1C[C@@H](OC(=O)c1c[nH]c3ccccc13)C2 [Tropisetron HCl] | 0.264 ± 0.05 |
| Cc1ncc([N+](=O)[O-])n1CC(C)O (stereo not given) [Secnidazole] | 0.216 ± 0.024 |
| C[C@]1(Cn2ccnn2)[C@H](C(=O)O)N2C(=O)C[C@H]2S1(=O)=O [Tazobactam] | 0.19 ± 0.017 |
| CC(=O)O[C@]1(C(C)=O)CC[C@H]2[C@@H]3C=C(Cl)C4=CC(=O)[C@@H]5C[C@@H]5[C@]4(C)[C@H]3CC[C@@]21C [Cyproterone acetate] | 0.131 ± 0.011 |
| CC1CNc2c(cccc2S(=O)(=O)N[C@@H](CCCNC(=N)N)C(=O)N2CC[C@@H](C)C[C@@H]2C(=O)O)C1 (stereo not given in full) [Argatroban] | 0.197 ± 0.016 |
| CC(=O)OCC(=O)[C@@]1(O)[C@H](C)C[C@H]2[C@@H]3CCC4=CC(=O)C=C[C@]4(C)[C@@]3(F)[C@@H](O)C[C@@]21C [Dexamethasone acetate] | 0.233 ± 0.03 |
| C=CCOC(Cn1ccnc1)c1ccc(Cl)cc1Cl (stereo not given) [Enilconazole] | 0.0764 ± 0.0069 |
| Cc1noc(NS(=O)(=O)c2ccc(N)cc2)c1C [Sulfisoxazole] | 0.205 ± 0.022 |
| O=C1CN(/N=C/c2ccc(-c3ccc([N+](=O)[O-])cc3)o2)C(=O)N1 [Dantrolene sodium salt] | 0.231 ± 0.072 |
| COCCc1ccc(OCC(O)CNC(C)C)cc1 (racemic) [Metoprolol-(+,-) (+)-tartrate salt] | 0.236 ± 0.0073 |
| CO[C@H]1/C=C/O[C@@]2(C)Oc3c(C)c(O)c4c(O)c(c(/C=N/N5CCN(C6CCCC6)CC5)c(O)c4c3C2=O)NC(=O)/C(C)=C\C=C\[C@H](C)[C@H](O)[C@@H](C)[C@@H](O)[C@@H](C)[C@H](OC(C)=O)[C@@H]1C [Rifapentine] | 0.0512 ± 0.00082 |
| CNCCC(Oc1ccccc1OC)c1ccccc1 (stereo not given) [Nisoxetine hydrochloride] | 0.2 ± 0.018 |
| CC(CN1c2ccccc2Sc2ccccc21)N(C)C (stereo not given) [Promethazine hydrochloride] | 0.245 ± 0.012 |
| Fc1ccc(C(c2ccc(F)cc2)N2CCN(C/C=C/c3ccccc3)CC2)cc1 [Flunarizine dihydrochloride] | 0.163 ± 0.065 |
| CC(=O)O[C@@]12CO[C@@H]1C[C@H](O)[C@@]1(C)C(=O)[C@H](O)C3=C(C)[C@@H](OC(=O)[C@H](O)[C@@H](NC(=O)OC(C)(C)C)c4ccccc4)C[C@@](O)([C@@H](OC(=O)c4ccccc4)[C@H]21)C3(C)C [Docetaxel] | 0.229 ± 0.047 |
| CC(C)n1c(/C=C/C(O)CC(O)CC(=O)O)c(-c2ccc(F)cc2)c2ccccc21 (stereo not given) [Fluvastatin sodium salt] | 0.199 ± 0.02 |
| CCCNC(C)(C)COC(=O)c1ccccc1 [Meprylcaine hydrochloride] | 0.221 ± 0.0093 |
